A selection: hits, their analogues and other compounds. The true share with any hit is near 7.5%.
KinaseGlo FLuc: Counterscreen for Luciferase (Kinase-Glo TM) Inhibition | Luciferin 4-monooxygenase (Photuris pensylvanica), Q27757 | Kinase-Glo luciferase, ATP luminescence, 8 min | Potency, µM (top dose mostly 38.3 µM), without a hit: at the top dose activity change, negative = inhibition, hits mostly inhibitors | actives 0.28% (n = 200,000) | AID 1379, 2008; also: % is scaled to controls: 0 for no effect and ±100 for the full control effect; nearly all actives have a fitted effect of over 60% in size
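Luminescence was the read-out, taken after 8-minute incubation at ambient temperature. Luciferase turned over luciferin with 10 uM ATP in imidazole pH 7.2 buffer containing KCl, MgCl2, Tween 20 and BSA.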
SMN2 splice up: qHTS Assay for Enhancers of SMN2 Splice Variant Expression | Potency, µM (series often up to 46.1 µM), inactives show at the highest dose activity change, positive = activation, most hits filed as activators | HEK293 SMN2-luciferase splicing reporter, luminescence, 30-36 h | AID 1458, 2008 | actives 2.8% (n = 210,000); also: % of control where 0% means no effect; nearly all actives have a fitted effect of over 55% in size
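HEK293 cells carry an SMN2 […]–luciferase reporter in which exon 7 inclusion puts luciferase in frame. Cells were plated 10-12 h before compound addition, then incubated 30-36 h at 37C. ONE-Glo luminescence was read; sodium butyrate at 4.5 mM final served as control.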
FLuc modulator: qHTS profiling assay for firefly luciferase inhibitor/activator using purifed enzyme and Km concentrations of substrates (counterscreen for miR-21 project); Luciferin 4-monooxygenase (Photinus pyralis), P08659; purified FLuc, Km substrates, luminescence inhibition; Potency, µM (top dose mostly 57.5 µM), for the others: at the top dose activity change, negative = inhibition, most hits filed as inhibitors; actives 6.9% (n = 360,000); AID 588342, 2011;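 also: plate controls were vehicle for no effect and reference inhibitor for full effect; nearly all actives have a fitted effect of over 55% in size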
Target sequence (P08659 whole entry, looked up): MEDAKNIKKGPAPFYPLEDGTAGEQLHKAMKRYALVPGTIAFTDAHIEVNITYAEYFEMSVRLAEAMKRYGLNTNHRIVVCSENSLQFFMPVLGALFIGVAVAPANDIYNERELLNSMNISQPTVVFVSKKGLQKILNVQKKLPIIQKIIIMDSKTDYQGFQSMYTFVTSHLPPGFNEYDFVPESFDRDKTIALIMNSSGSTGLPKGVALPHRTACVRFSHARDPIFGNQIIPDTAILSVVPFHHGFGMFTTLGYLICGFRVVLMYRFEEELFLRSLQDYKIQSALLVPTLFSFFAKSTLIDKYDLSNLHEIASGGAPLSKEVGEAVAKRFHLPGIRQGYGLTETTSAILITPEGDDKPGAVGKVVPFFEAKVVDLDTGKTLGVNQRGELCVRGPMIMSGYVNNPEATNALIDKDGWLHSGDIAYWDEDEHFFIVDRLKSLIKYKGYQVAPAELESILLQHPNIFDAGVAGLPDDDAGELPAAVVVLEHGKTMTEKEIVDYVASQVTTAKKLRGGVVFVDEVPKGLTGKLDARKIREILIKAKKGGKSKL
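Purified P. pyralis luciferase (10nM final) with 10uM D-luciferin and 10uM ATP (Km levels) in 50mM Tris acetate pH 7.5, 10mM Mg acetate, 0.01% Tween-20, 0.05% BSA; qHTS 6-point titration, ~60 µM downward; luminescence read.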
Rab9 prom act: qHTS Assay for Rab9 Promoter Activators. Huh7 Rab9 promoter-luciferase reporter, luminescence, 24 h. Potency, µM (titrated, usually from 9.22 µM), for the others: at the highest dose activation, negative = inhibition, actives largely listed as activators. actives 2.8% (n = 320,000); also: % of control where 0% means no effect; nearly all actives have a fitted effect of over 60% in size
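Luciferase signal after 10 min detection reagent at ambient indicates Rab9 promoter upregulation; stably transfected Huh7 cells were treated 24 h with compound in DMSO at 37 °C, 5% CO2.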
NPC1 promoter act: qHTS Assay for NPC1 Promoter Activators. Huh7 NPC1 promoter luciferase reporter, 24 h. Potency, µM (series often up to 9.22 µM), for the others: at the top dose activation, most hits filed as activators. actives 2.4% (n = 320,000); also: % of control where 0% means no effect; nearly all actives have a fitted effect of over 60% in size
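Luminescence from an NPC1 promoter-driven luciferase reporter in stably transfected Huh7 cells was measured after 24 h compound treatment at 37 °C, followed by 10 min ambient incubation with luciferase detection reagent.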
ELG1 genotoxic: qHTS screen for small molecules that induce genotoxicity in human embryonic kidney (HEK293T) cells expressing luciferase-tagged ELG1; HEK293T ELG1-luciferase reporter, luminescence, 16 h; Potency, µM (top dose mostly 46 µM), without a hit: top-dose activity change, positive = activation, actives largely listed as activators; actives 1.3% (n = 330,000); also: % of control where 0% means no effect; nearly all actives have a fitted effect of over 60% in size
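Screening used a luciferase reporter fused to human ELG1 in HEK293T cells. Luminescence was read on a CCD plate imager after 16 hr exposure and 30 min ONE-Glo incubation.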
Starred values were filed as active, the others as inactive; ? = inconclusive; . = not tested or not shown. Calls follow the shape of the dose curve; as a rule, active = well fitted curve in the direction sought with a large enough effect; inconclusive = small, poorly fitted or top-dose-only effect, or another doubt; inactive = no such curve, though single readings can be large; an effect the other way counts as inactive or inconclusive. Potency is read from the fitted curve at half-maximal effect.

SMILES | KinaseGlo FLuc | SMN2 splice up | FLuc modulator | Rab9 prom act | NPC1 promoter act | ELG1 genotoxic
O=C(CSc1nnc(-c2cccs2)o1)N1CCCCC1 | -5% | 13µM* | 21µM* | 1.6µM* | 2.5µM* | 9.2µM*
Cc1cc(Cl)ccc1OCc1nc(-c2ccc(-n3cccc3)cc2)no1 | . | -8% | -1% | . | . | .
Nc1nn(-c2ccccc2)c2ccc([N+](=O)[O-])cc12 | . | . | 17µM* | -1% | 12% | 11%
COC(=O)c1ccc(/C=N/NC(=O)c2ccccc2Cl)cc1 | -1% | 21% | ? | 18% | 14% | 9%
O=C(Nc1ccc2c(c1)OCCO2)C(=O)c1c[nH]c2ccccc12 | . | . | 0.19µM* | 0.1µM* | ? | ?
Cc1ccc2cc(CN(CCN(C)C)C(=O)Nc3ccc(Cl)cc3)c(=O)[nH]c2c1 | 1% | . | 11µM* | 2% | 0% | -1%
CCCOc1ccccc1-c1nc(SCC(=O)c2ccccc2)n[nH]1 | . | -9% | -16% | . | . | .
O=C(COC(=O)C1CCC1)NCc1ccc(Cl)cc1Cl | . | . | 17µM* | 2% | 0% | 12%
CC1=C(c2ccc(C)cc2)[N+](=O)C(C)(C)N1[O-] | -9% | . | 9.5µM* | 4µM* | 25% | ?
Cc1cccc(-c2noc(CN(C(=O)COc3ccc(Br)cc3C)C(C)C)n2)c1 | . | -16% | -11% | . | . | .
CCSc1ccc(/C(N)=N/OC(=O)c2cccs2)cn1 | . | . | 6µM* | ? | ? | 13µM*
O=C(NCC1CCCO1)c1ccc(COc2ccc(Cl)cc2)cc1 (stereo not drawn) | -1% | -46% | -11% | -3% | -1% | -5%
COc1cc(C(=O)Nc2ccc(S(=O)(=O)N3CCOCC3)cc2)c([N+](=O)[O-])cc1OC | . | . | 4% | 1% | -3% | 0%
O=S(=O)(c1ccc(Cl)s1)N1CCCc2cccc(O)c21 | 2% | 9% | 11µM* | 4µM* | ? | 17%
CC(=O)c1c(C)[nH]c(C(=O)Nc2cccc(S(=O)(=O)N3CCCC3)c2)c1C | . | . | . | . | . | 16µM*
O=C(NCC(c1cccs1)S(=O)(=O)c1cccs1)c1c(F)cccc1F (stereo not drawn) | . | . | 1% | . | . | .
CCCCOc1ccc(C(=O)N(Cc2ccc(C(C)C)cc2)C2CCS(=O)(=O)C2)cc1 (stereo not drawn) | . | -14% | -6% | . | . | .
O=C(N/N=C\c1cc(Br)cs1)c1ccncc1 | . | . | ? | 4% | -38% | -6%
CN(/N=C/c1ccc2c(c1)OCO2)c1ccccc1 | -15% | 20µM* | 6.7µM* | 2.8µM* | 4µM* | ?
CCOc1ccccc1CNC(=O)c1ccc2c(c1)sc1nc(-c3cccc(OC)c3)cn12 | . | . | -11% | . | . | .
O=C(CSc1nnc2[nH]c(=O)cc(-c3ccccc3)n12)Nc1ccc(OC(F)(F)F)cc1 | . | . | 2.4µM* | . | . | .
O=c1ccc2cc3c(-c4ccccc4)coc3cc2o1 | . | . | 19µM* | 3% | -1% | 7%
CC(C)Oc1ccc(C(=O)Nc2ccc(-c3nc4ccccc4s3)cc2)cc1 | . | . | -4% | . | . | .
Cc1c(Cl)cccc1NC(=S)NC1CCN(C(C)C)CC1 | 3% | 19% | -1% | -2% | 0% | -1%
CCOC(=O)c1ccc(NC(=O)c2nn(C)cc2Br)cc1 | -2% | 24% | 6.7µM* | ? | ? | 21µM*
SMILES | KinaseGlo FLuc | SMN2 splice up | FLuc modulator | Rab9 prom act | NPC1 promoter act | ELG1 genotoxic
CCOc1ccc2nc(NC(=S)NCc3ccccc3)sc2c1 | -3% | -8% | -13% | 12% | 9% | 14%
O=C(Nc1cccc(C(F)(F)F)c1)N1CCC(CN2CCCCCC2)CC1 | . | . | -2% | . | . | .
O=c1c2sccc2nc(SCc2cc(=O)n3cc(Cl)ccc3n2)n1Cc1ccccn1 | 1% | 6% | -3% | 3.5µM* | ? | ?
O=C(Nc1ccccn1)C(=O)Nc1ccccn1 | . | . | 5.4µM* | 1.3µM* | 1.4µM* | 4.6µM*
Oc1ccc(N=Nc2n[nH]c(-c3ccc(Cl)cc3)n2)cc1 | 7% | 20µM* | 12µM* | 1% | 5% | 3%
Cc1oc(C(C)(C)C)cc1C(=O)Nc1ccc(C(=O)O)cc1 | 3% | ? | 17µM* | ? | ? | 17%
O=C(/C=C/c1ccc(Cl)cc1)NCc1cccs1 | -1% | 4% | 15µM* | 12% | 8% | 16%
Cc1ccc(NC(=O)[C@@H](c2ccccc2)N2Cc3ccccc3C2=O)cc1F | . | -4% | -9% | . | . | .
COC(=O)c1ccc(COc2ccc(C)cc2[N+](=O)[O-])o1 | . | . | 19µM* | ? | ? | -7%
COC(=O)Cc1[nH]n(-c2ccccc2)c(=O)c1C(C)=Nc1ccccc1 | -2% | -14% | ? | 3.2µM* | ? | 10%
Cc1c(Cl)cccc1-n1ncc(C(=O)Nc2ccc(F)cc2F)c1C1CCN(C(=O)OC(C)(C)C)CC1 | . | . | 2% | . | . | .
O=C(N/N=C/c1ccco1)c1cc(-c2cccc3ccccc23)n[nH]1 | -3% | -15% | 17µM* | -3% | 23% | 9%
COc1ccc(OC)c(/C=N/c2c(-c3ccc(O)c(OC)c3)nc3ccccn23)c1 | -1% | -12% | ? | -1% | -1% | 1%
COc1cccc(/C=C2\C(=O)C(=O)c3ccccc32)c1 | 0% | 16% | 21µM* | -3% | -2% | 4%
Cc1cn2c(N)c(/C=C3\C=Nc4ccccc43)c(=O)nc2s1 | . | . | -11% | 27% | ? | -7%
Cc1cc(=O)oc2cc(OCC(=O)c3ccccc3)ccc12 | . | . | -16% | 11% | 0% | 0%
CCOC(=O)C1CCCN(c2cc(C)nc3c(-c4ccccc4OC)c(C)nn23)C1 (stereo not drawn) | . | . | 0% | . | . | .
CCOC(=O)c1c(NC(=O)CSc2cn(CCNC(=O)c3ccc(OC)c(OC)c3)c3ccccc23)sc2c1CCC2 | . | -1% | -2% | . | . | .
CN(C)/C=C/C(=O)c1ccc(Cl)s1 | -4% | 2% | -13% | 13% | 6% | ?
